# Mito fusion act – blocks mitochondrial division or promotes mitochondrial fusion. 320,000 tested, 0.23% active. S. cerevisiae fusion-defective mutant growth rescue, CellTiterGlo 48 h. Potency, µM (top dose mostly 46.1 µM), for inactives: at the highest dose growth rescue (activation), usual class: activators. AID 485298; note: % of control where 0% means no effect; nearly all actives have a fitted effect of over 45% in size
#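 Growth-rescue viability read-out: after 48 h at the non-permissive 37C in glycerol/ethanol YPEG, yeast mitochondrial fusion mutants are measured by CellTiterGlo luminescence; compounds (23 nl pinned per well) restoring growth score as division inhibitors or fusion activators.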
# KAT2A inh – inhibitors of human GCN5L2 histone acetyltransferase; GCN5L2 HAT assay, ThioGlo1 CoA-SH fluorescence; Potency, µM (top dose mostly 58.9 µM), without a hit: at the top dose activity change, negative = inhibition, actives largely listed as inhibitors; 390,000 tested, 0.21% active; note: % is set by controls: 0 for no effect and ±100 for the full control effect
# Target sequence (Q92830 whole entry, looked up): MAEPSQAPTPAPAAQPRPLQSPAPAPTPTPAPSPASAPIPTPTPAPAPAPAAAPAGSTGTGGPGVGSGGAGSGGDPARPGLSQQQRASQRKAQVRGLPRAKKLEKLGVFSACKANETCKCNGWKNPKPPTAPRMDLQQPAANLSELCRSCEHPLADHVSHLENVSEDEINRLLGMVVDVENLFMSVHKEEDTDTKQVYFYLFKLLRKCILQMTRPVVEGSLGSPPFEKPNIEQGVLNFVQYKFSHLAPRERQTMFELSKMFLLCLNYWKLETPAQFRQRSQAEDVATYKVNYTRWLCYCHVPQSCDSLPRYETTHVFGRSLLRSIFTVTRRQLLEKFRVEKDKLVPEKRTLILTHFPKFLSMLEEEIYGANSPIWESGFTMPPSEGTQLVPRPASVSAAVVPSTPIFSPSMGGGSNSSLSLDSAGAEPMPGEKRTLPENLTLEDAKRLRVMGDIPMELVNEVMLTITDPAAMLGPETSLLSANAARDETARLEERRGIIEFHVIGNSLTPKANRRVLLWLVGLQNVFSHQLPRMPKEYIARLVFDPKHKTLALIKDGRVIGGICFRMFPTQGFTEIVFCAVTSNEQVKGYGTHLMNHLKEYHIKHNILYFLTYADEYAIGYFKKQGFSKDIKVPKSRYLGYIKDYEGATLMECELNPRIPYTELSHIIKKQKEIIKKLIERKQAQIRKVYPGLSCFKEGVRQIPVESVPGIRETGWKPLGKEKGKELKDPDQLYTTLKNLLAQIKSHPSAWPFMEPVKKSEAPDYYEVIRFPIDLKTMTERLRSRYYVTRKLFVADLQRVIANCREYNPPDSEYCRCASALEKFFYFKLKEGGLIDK
#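 Compounds, pin-transferred from DMSO stocks, meet 20nM GCN5L2 for 15 min before the reaction begins with H3(1-25) peptide (75uM) and acetyl-CoA (70uM). Thiol-reactive ThioGlo1 reports CoA release over 20 min at room temperature.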
# GLS inhibitor – glutaminase GLS (human) inhibition; O94925; GLS enzymatic activity, qHTS titration; Potency, µM (titrated, usually from 45.5 µM), for inactives: at the highest dose activity change, negative = inhibition, usual class: inhibitors; 410,000 tested, 0.21% active; note: % is set by controls: 0 for no effect and ±100 for the full control effect
#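 Read-out is an Amplex red fluorescence increase coupled through glutamate oxidase and HRP, measured before and after 30 min room-temperature incubation. hKGA is in 45 mM KH2PO4 (pH 8.2) with 0.02% Tween-20; glutamine added as 1mM solution.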
# VDR inhibitor – vitamin D3 receptor (human) inhibition | Potency, µM, inactives show max response, negative = inhibition, usual class: inhibitors | AID 504847 | 400,000 tested, 0.93% active | P11473 | VDR-SRC2-3 peptide fluorescence polarization, 2 h; note: % is set by controls: 0 for no effect and ±100 for the full control effect
#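 Two reagent solutions held at 4 deg C in the dark were dispensed, compounds pinned at 23 nl, and the mixture incubated 2 h at room temperature. Read-out: fluorescence polarization of VDR–SRC2-3 peptide binding.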
# PKM2 activator – activators of human pyruvate kinase M2; purified PKM2, Kinase-Glo ATP luminescence, activation; response scale: 0% is enzyme alone, no compound; Potency, µM (doses to about 57.5 µM), for inactives: at the highest dose activation, hits mostly activators; 260,000 tested, 0.34% active; AID 1631; note: % is set by controls: 0 for no effect and ±100 for the full control effect; nearly all actives have a fitted effect of over 55% in size
#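 ATP formation by purified human PK-M2, quantified via coupled luciferase luminescence after 1 h at room temperature with 0.1 mM ADP and 0.5 mM PEP final.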
# PLK1 PBD block – PLK1 (human) polo-box domain binding inhibition | Plk1 PBD binding of FITC phosphopeptide, fluorescence polarization | Potency, µM, inactives show max response, negative = inhibition, hits mostly inhibitors | AID 720504 | 360,000 tested, 2.8% active; note: series mostly up to about 57 µM; % is set by controls: 0 for no effect and ±100 for the full control effect; nearly all actives have a fitted effect of over 65% in size
# Starred values were filed as active, the others as inactive; ? = inconclusive; . = no result given; ! = not confirmed by another sample; [ ] = remark or other dose. Only some compounds are listed: those with a hit (about 3.4% of all), similar ones and a draw of the others. Calls come from the whole dose curve; as a rule, active = well fitted curve in the direction sought with a large enough effect; inconclusive = small, poorly fitted or top-dose-only effect, or another doubt; inactive = no such curve, though single readings can be large; an effect the other way counts as inactive or inconclusive. Potency is the fitted concentration of half-maximal effect.
SMILES,Mito fusion act,KAT2A inh,GLS inhibitor,VDR inhibitor,PKM2 activator,PLK1 PBD block
CCn1c(O)c(C=NCc2cccs2)c(=O)[nH]c1=O,-2%,-3%,10%,?,9%,15µM*
Cc1ncc(CN2CC=C(c3ccccc3)CC2)c(N)n1,.,.,.,.,-18%,.
Cc1cc(/C=C2\C(=O)NC(=O)N(Cc3ccco3)C2=O)c(C)n1-c1ccc(C(=O)O)cc1,-5%,-2%,85%,9%,3%,?
CCOc1cc(/C=C2\C(=O)NC(=O)N(CCc3ccc(F)cc3)C2=O)ccc1O,-2%,-16%,-8%,?,17%,1.7µM*
COc1ccc(OC)c(-n2c(O)c(/C=C3\C=Nc4ccccc43)c(=O)[nH]c2=O)c1,0%,0%,-7%,-24%,.,9.5µM*
CNc1cc(Cl)c2nonc2c1[N+](=O)[O-],-7%,?,0%,35µM*,4%,8.4µM*
C[C@@H]1CN([C@H](C)CO)C(=O)CCCn2nncc2CO[C@@H]1CN(C)C(=O)Nc1ccc(N2CCCCC2)cc1,.,.,5%,.,.,-9%
Cc1c(Cl)cccc1N1C(=O)NC(=O)/C(=C\c2cc(C)n(-c3cccc(C(=O)O)c3C)c2C)C1=O,-1%,-14%,-4%,7%,1%,27µM*
CCOC(=O)C1CCN(/C=C2/C(=O)NC(=O)N(Cc3ccco3)C2=O)CC1,3%,-5%,7.1µM*,-5%,-15%,?
O=C1Nc2cc(Cl)c(Cl)cc2N2CCNC[C@H]12,.,-13%,.,25µM*,.,.
CSc1ncc(/C=C2/C(=O)NC(=O)N(c3ccc(C(C)C)cc3)C2=O)cn1,-5%,-3%,-13%,?,0%,15µM*
CC(=O)C1C2c3ccccc3OC1(C)N=c1s/c(=C/c3cn(C)nc3C)c(=O)n12 (centres undefined),12%,-13%,-4%,6%,8%,-2%
N#C/C(=C/c1ccc(O)c(O)c1)C(N)=S,21µM*,?,.,40µM*,.,.
COc1ccc(OCC(=O)N2CCN(Cc3nc4cc([N+](=O)[O-])ccc4n3C)CC2)cc1,1%,0%,1%,-17%,5%,30µM*
Cc1cc(C=C2C(=O)N(C)C(=S)N(C)C2=O)c(C)n1C1CCCCC1,2%,3%,-2%,-2%,-1%,?
CN1C(=O)C(=Cc2sc(=O)n(-c3ccccc3)c2N(C)C)C(=O)N(C)C1=O,-1%,1%,-12%,-25%,-2%,23%
O=C1NC(=O)C(=Cc2ccc(-c3ccc(Cl)cc3)o2)C(=O)N1,0%,-7%,-1%,?,17%,0.67µM*
O=C(NC1CCCCC1)c1cn(CCN2CCOCC2)c2cc(Cl)ccc2c1=O,.,0%,.,-14%,.,.
O=C(Nc1ccc2nc(-c3cccs3)c(-c3cccs3)nc2c1)N1CCCCC1,.,.,.,32%,.,.
Oc1ccc2c3c1OC1C(O)C=CC4[C@@H](C2)NCC[C@]314 (some centres undefined),.,.,65%[99.4 µM],.,.,.
CCC(C)(C)n1nnnc1C(c1cccs1)N1CC=C(c2ccc(F)cc2)CC1 (centres undefined),10µM*,-8%,19%,-5%,-2%,1%
CCOC(OCC)P(=O)(O)CCCN,.,0%,.,-5%,.,.
C[C@H]1[C@@H]2Cc3ccc(O)cc3[C@]1(C)CCN2C,.,.,54%[231 µM],.,.,.
O=[N+]([O-])c1c(Cl)c(Cl)cc(Cl)c1Cl,.,.,-18%[99.4 µM],.,.,.
CCC(C)N1C(=O)/C(=C\c2cc3c4c(c2)CCCN4CCC3)C(=O)NC1=S (centres undefined),-1%,-21%,-4%,?,0%,0.95µM*
SMILES,Mito fusion act,KAT2A inh,GLS inhibitor,VDR inhibitor,PKM2 activator,PLK1 PBD block
CCN(CC)Cc1nccn1-c1ccc([N+](=O)[O-])cc1C(=O)c1ccccc1Cl,.,.,-5%,.,.,.
Cc1ccc(/C=C2/C(=O)NC(=O)N(CCc3ccc(F)cc3)C2=O)s1,-3%,-11%,2%,?,2%,0.95µM*
CCOC(=O)[C@]12Cc3cc(OC)ccc3[C@H]1N(CC(=O)OC)C(=O)c1cc(OC)ccc12,.,.,?,.,.,13µM*
CN(C)c1ccc(/C=C2/C(=O)NC(=O)N(CCc3ccc(F)cc3)C2=O)cc1,-5%,?,43%,?,10%,6µM*
CCCCCN1C(=O)c2ccccc2[C@@]2(C(=O)OCC)Cc3cc(Cl)ccc3[C@@H]12,.,.,-2%,.,.,?
CCOC(=O)C1C(C=C(C)C)C1(C)C (centres undefined),.,-7%,.,0%,.,.
N#Cc1ccc(CN2CCC3(CC2)CCN(C(=O)Oc2ccccc2)CC3)cc1,.,-5%,.,2%,.,.
CN1C(=O)/C(=C\c2ccc(N3CCCCC3)o2)C(=O)NC1=S,-5%,-2%,-1%,-1%,-2%,68%
Cc1ncc(CN2CCCC(C(=O)c3cccc(OC(C)C)c3)C2)s1 (centres undefined),23%,20µM*,-8%,16%,-3%,-2%
COc1ccc(-n2c(SCCN(C)C)nc3ccccc3c2=O)cc1,-3%,-2%,5%,11%,-9%,-1%
Cc1ccc(C=C2C(Cl)=C(Cl)C(Cl)=C2Cl)cc1,6%,-24%,-15%,?,0%,12µM*
C=CCN1C(=O)NC(=O)/C(=C/c2ccc(OC)c(CSc3ccccn3)c2)C1=O,-3%,-14%,32%,71µM*,3%,4.7µM*
COC(=O)C1=CO[C@@H](C)[C@@H]2CN3CCc4c([nH]c5cc(OC)ccc45)[C@@H]3C[C@H]12,.,.,.,79µM*,.,.
C[C@]12CCC3C(CCC4=CC(=O)CC[C@@H]43)C1CCC2O (some centres undefined),.,.,-14%,.,.,.
CCC(C)N1C(=O)/C(=C\c2ccc(N3CCCCCC3)cc2)C(=O)NC1=S (centres undefined),0%,-8%,150%,-8%,-5%,?
CCN1C[C@@]2(COC(=O)c3ccccc3N3C(=O)CC(C)C3=O)CC[C@H](OC)[C@]34C5C[C@@H]6[C@@H](OC)C[C@@](O)(C5[C@H]6OC)[C@@](O)(C13)[C@@H](OC)C24 (some centres undefined),.,-19%[0.501 µM],.,0%,.,.
CCCCCCCCn1sccc1=O,-33%,?,?,3.5µM*,.,4.7µM*
CCC(C)N1C(=O)/C(=C\c2cnc(N(C)C)nc2)C(=O)NC1=S (centres undefined),-3%,-14%,?,45µM*,0%,6.7µM*
C=CCn1cc(C=C2C(=O)NC(=O)NC2=O)c2ccccc21,-1%,2%,9%,7%,.,8%
O=C1c2ccccc2C(=O)N1SC1CCCCC1,-3%,6%,?,20µM*,?,1.9µM*
Cc1cccc(N2C(=O)/C(=C/c3ccc(CN(CCC#N)S(C)(=O)=O)o3)C(=O)NC2=S)c1,1%,-14%,?,?,21%,7.5µM*
Cc1ccc(/C=C2\C(=O)NC(=O)N(CCc3ccc(F)cc3)C2=O)o1,-22%,-24%,2%,-25%,9%,0.95µM*

# High-throughput results deposited in PubChem by National Center for Advancing Translational Sciences (NCATS).
